Laboratory results from PubChem BioAssay AID1159580 (chemical genetic matrix, 2015).
About 2,000 (36%) of roughly 5,500 compounds were called active. Roughly 18% stayed inconclusive and do not appear here. Cut-off read from the data, not from the text of the source: active = normalized growth mostly below about 0.91 (no sharp cut-off); inconclusive = no clear call, values can overlap the other calls; inactive = mostly above about 0.92. This is one part of the list.

Assay: chemical genetic growth profiling, strain panel (AID 1159580);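 note: tested at 20 µM; growth read once vehicle control cultures reached saturation at 30 °C; 1 = growth at the plate median or of vehicle wells; lower values mean less growth of the strain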
Details: S. cerevisiae deletion strains, growth OD

Measured: normalized growth

O=C(Cc1cccs1)NC1C(=O)N2C(C(=O)[O-])=C(C[n+]3ccccc3)CSC12 (stereo unspecified)
inactive: locus YAL013W, strain DEP1, hits give low values 1.01 | locus YAL021C, strain ccr4, hits give low values 0.966 | locus YAL026C, strain drs2, hits give low values 0.989 | locus YAL030W, strain snc1, hits give low values 0.994 | locus YBL061C, strain skt5, hits give low values 0.995 | locus YBR009C, strain hhf1, hits give low values 0.981 | locus YBR021W, strain FUR4, hits give low values 1 | locus YBR023C, strain chs3, hits give low values 0.993 | locus YBR171W, strain sec66, hits give low values 0.975 | locus YBR229C, strain ROT2, hits give low values 0.99 | locus YBR231C, strain swc5, hits give low values 0.985 | locus YBR279W, strain paf1, hits give low values 0.996 | locus YCL011C, strain gbp2, hits give low values 0.997 | locus YCL016C, strain dcc1, hits give low values 0.991 | locus YCL029C, strain bik1, hits give low values 1 | locus YCL069W, strain vba3, hits give low values 0.991 | locus YCR088W, strain abp1, hits give low values 0.982 | locus YDL005C, strain med2, hits give low values 0.968 | locus YDL035C, strain GPR1, hits give low values 0.998 | locus YDL040C, strain nat1, hits give low values 0.983 | locus YDL074C, strain BRE1, hits give low values 1.01 | locus YDL101C, strain DUN1, hits give low values 1.02 | locus YDL134C, strain PPH21, hits give low values 1 | locus YDL185W, strain tfp1, hits give low values 0.991 | locus YDL192W, strain arf1, hits give low values 0.992 | locus YDR001C, strain nth1, hits give low values 0.996 | locus YDR069C, strain doa4, hits give low values 0.964 | locus YDR101C, strain arx1, hits give low values 1.01 | locus YDR137W, strain rgp1, hits give low values 0.988 | locus YDR159W, strain sac3, hits give low values 0.962 | locus YDR162C, strain NBP2, hits give low values 1.01 | locus YDR195W, strain ref2 1.01 | locus YDR297W, strain sur2, hits give low values 0.989 | locus YDR318W, strain mcm21, hits give low values 0.998 | locus YDR334W, strain swr1, hits give low values 0.993 | locus YDR335W, strain msn5, hits give low values 0.996 | locus YDR388W, hits give low values 0.99 | locus YDR392W, strain spt3, hits give low values 0.994 | locus YDR502C, strain sam2, hits give low values 0.985 | locus YEL003W, strain gim4, hits give low values 0.969 | locus YEL037C, strain rad23, hits give low values 1 | locus YEL061C, strain CIN8 (second series), hits give low values 1 | locus YEL061C, strain CIN8, hits give low values 1.01 | locus YER015W, strain faa2, hits give low values 0.983 | locus YER016W, strain bim1, hits give low values 0.983 | locus YER110C, hits give low values 0.992 | locus YER111C, strain swi4, hits give low values 0.96 | locus YER155C, strain BEM2 (second series), hits give low values 0.987 | locus YER155C, strain BEM2, hits give low values 1 | locus YER167W, strain BCK2, hits give low values 0.991 | locus YFR010W, strain ubp6, hits give low values 0.986 | locus YGL078C, strain dbp3, hits give low values 0.99 | locus YGL086W, strain mad1, hits give low values 0.999 | locus YGL167C, strain pmr1, hits give low values 0.985 | locus YGL173C, strain kem1, hits give low values 0.982 | locus YGL227W, strain vid30, hits give low values 0.979 | locus YGL240W, strain doc1, hits give low values 0.956 | locus YGL248W, strain PDE1, hits give low values 1.02 | locus YGL253W, strain hxk2, hits give low values 0.999 | locus YGR135W, strain pre9, hits give low values 0.978 | locus YGR252W, strain gcn5, hits give low values 0.941 | locus YHR013C, strain ard1, hits give low values 0.981 | locus YHR027C, strain rpn1, hits give low values 0.991 | locus YHR030C, strain SLT2, hits give low values 1.01 | locus YHR079C, strain IRE1 (second series), hits give low values 0.996 | locus YHR094C, strain hxt1, hits give low values 0.998 | locus YHR129C, strain ARP1, hits give low values 1.01 | locus YHR142W, strain chs7, hits give low values 0.963 | locus YHR200W, strain rpn10, hits give low values 0.994 | locus YIL066C, strain RNR3, hits give low values 1.02 | locus YIL073C, strain SPO22, hits give low values 1.09 | locus YIL125W, strain kgd1, hits give low values 0.999 | locus YIR030C, strain dcg1, hits give low values 1.01 | locus YJL092W, strain hpr5, hits give low values 0.986 | locus YJL095W, strain BCK1 (second series), hits give low values 0.961 | locus YJL095W, strain BCK1, hits give low values 1.03 | locus YJL115W, strain asf1, hits give low values 0.981 | locus YJL129C, strain trk1, hits give low values 0.99 | locus YJL134W, strain LCB3, hits give low values 1 | locus YJL154C, strain vps35, hits give low values 0.983 | locus YJL164C, strain tpk1, hits give low values 0.985 | locus YJL166W, strain qcr8, hits give low values 0.979 | locus YJL168C, strain set2, hits give low values 0.994 | locus YJL187C, strain SWE1 (second series), hits give low values 1.01 | locus YJL187C, strain SWE1, hits give low values 0.978 | locus YJR043C, strain POL32, hits give low values 1.01
